# A selection: hits, their analogues and other compounds. The true share with any hit is near 11%.
# HPGD block: blocks human HPGD enzyme activity; purified HPGD, NADH fluorescence kinetic, PGE2 substrate; Potency, µM, inactives show at the top dose activity change, negative = inhibition, most hits filed as inhibitors; hit rate 4.3% among 150,000; AID 894; further: potency means the concentration at half of the fitted maximal effect
#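 20 nM HPGD preincubated 15 min at room temperature with compound in 50 mM Tris-HCl pH 8, 0.01% Tween 20. Started with 1 mM NAD+ and 30 uM prostaglandin E2; NADH fluorescence (360/450 nm) read 5 times over 30-s intervals, last minus first.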
# PNC inhibitor: inhibitors of perinucleolar compartment assembly | PC3M PTB-GFP, PNC prevalence imaging, 16 h; active compounds read low | activity change (PNC), negative = inhibition, % at 10 µM | hit rate 3.1% among 140,000;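 active means readout at or below -70, meaning at least 70% loss of cells showing the perinucleolar compartment, a nuclear body marking cancer cells; inconclusive means readout between -30 and a set limit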;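 further: plate controls were DMSO wells for no effect and camptothecin positive control wells for full effect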
#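 Read-out is percentage of cells bearing a perinucleolar compartment, from automated 20x imaging of fixed, Hoechst-stained PC3M PTB-GFP cells. Cells were seeded 4 h, then exposed 16 h to compound (23 nl of library stock) in duplicate plates.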
# ALDH1A1 inh: ALDH1A1 (human) enzyme inhibition; hit rate 7.3% among 220,000; Purified ALDH1A1, NADH fluorescence, propionaldehyde substrate; Potency, µM (series often up to 75.3 µM), without a hit: at the top dose activity, negative = inhibition, most hits filed as inhibitors; P00352;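 further: potency means the concentration at half of the fitted maximal effect; plate controls were no enzyme wells and a reference inhibitor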
# Target sequence (P00352 whole entry, looked up): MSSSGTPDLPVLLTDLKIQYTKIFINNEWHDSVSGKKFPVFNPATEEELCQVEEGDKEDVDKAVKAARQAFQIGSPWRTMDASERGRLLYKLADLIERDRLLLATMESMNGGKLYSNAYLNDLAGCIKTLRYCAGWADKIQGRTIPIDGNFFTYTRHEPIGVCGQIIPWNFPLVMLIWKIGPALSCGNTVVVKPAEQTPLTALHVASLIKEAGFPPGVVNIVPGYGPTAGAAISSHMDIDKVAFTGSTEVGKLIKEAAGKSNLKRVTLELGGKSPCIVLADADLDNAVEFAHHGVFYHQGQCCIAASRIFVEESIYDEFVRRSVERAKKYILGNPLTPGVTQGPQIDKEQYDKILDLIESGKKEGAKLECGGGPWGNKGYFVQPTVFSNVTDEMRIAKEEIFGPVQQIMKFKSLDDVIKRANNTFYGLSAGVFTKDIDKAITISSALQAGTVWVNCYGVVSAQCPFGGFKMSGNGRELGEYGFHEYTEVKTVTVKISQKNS
# Numbers without * were called inactive; u = inconclusive; x = no result given; ! = a repeat was not active; [ ] = remark or other dose. Unless noted, the call rests on the fitted dose curve; in most records, active means well fitted inhibition curve with a large enough effect (not every such curve was filed as active); inconclusive means small, poorly fitted or top-dose-only effect, or another doubt; inactive means no such curve, though single readings can be large or run the other way. Unless noted, on the % scale 0 is the no-effect control and ±100 the full control effect.
SMILES,HPGD block,PNC inhibitor,ALDH1A1 inh
Oc1ccc(C2C(c3ccccc3)=NN=C(c3ccccc3F)N2O)c(O)c1 (stereo unspecified),-3.0%,47.8,8.91µM*
COc1ccc(N2C(=O)C(=O)/C(=C(/O)c3ccc(C)cc3)C2c2cccnc2)cc1 (stereo unspecified),-14.8%,75.5,7.94µM*
CCCC(=O)NCc1ccncc1,x,x,-2.9%
COc1ccc(S(=O)(=O)N2CCCC(C(=O)N3CCCCCC3)C2)cc1 (stereo unspecified),-6.7%,u,u
Cc1cc(N/N=C(/CCC(=O)O)C(=O)O)nc2ccccc12,-16.6%,24.2,1.6%
Cc1cccc(C)c1N(Cc1ccccc1F)S(C)(=O)=O,x,x,3.6%
O=C(C[n+]1ccn(CCCNP2(=O)C=C(c3ccccc3)OC(c3ccccc3)=C2)c1)c1cccs1,x,x,14.1µM*
CCC(=O)Nc1ccc(Cl)c(NC(=O)c2c(OC)cccc2OC)c1,x,x,6.0%
Cc1cccc2cc(CN(CC3CCCO3)C(c3nnnn3Cc3ccco3)C(C)C)c(=O)[nH]c12 (stereo unspecified),-0.5%,8.4,6.31µM*
Cc1ccccc1OCCCC(=O)Nc1nncs1,x,x,-0.3%
CC1=CSC2=NC(=O)/C(=C/c3cccc(OC(=O)c4ccco4)c3)C(=N)N12,-19.0%,-23.9,u
C#CCOCCOCCOCCNc1nc(N2CCN(C(=O)[C@H]([C@@H](C)CC)n3cc([C@@H](N)CC(C)C)nn3)CC2)nc(N2CCN(C(=O)[C@H](CCCCN)n3cc([C@@H](N)C(C)CC)nn3)CC2)n1 (stereo partly specified),x,x,-2.3%
COc1ccc(CN2C(=O)c3cccnc3C2Nc2ccc(C)cc2)cc1 (stereo unspecified),-13.6%,-18.5,0.7%
C=C(Cl)COc1cc(C)cc2oc(=O)cc(CC)c12,u,25.2,u
CC1=CC(C)C(C(=O)O)C(C(=O)O)C1 (stereo unspecified),-8.7%,-81.0*,u
C=CCn1c(=O)c2ccccc2n2c(SCC(N)=O)nnc12,-9.6%,-4.2,4.7%
Cc1c(NC(=S)NC(=O)C(c2ccccc2)c2ccccc2)cccc1C(=O)O,-9.7%,-4.7,8.7%
CC1(C)CC(=O)C2=C(C1)N(Cc1ccco1)C(=O)C2(NC(=O)C1CCCCC1)C(F)(F)F (stereo unspecified),-0.5%,25.2,-1.6%
CCOC(=O)c1c(NC(C)=O)sc2c1CCC(C=O)=C2Sc1ccccc1,35.5µM*,33.1,5.01µM*
COC(=O)c1cncc(O)c1,-14.2%,12.2,-9.2%
COc1ccc(-n2c(=S)[nH]c3cc(C(=O)NCCCN4CCCC4=O)ccc3c2=O)cc1OC,-5.8%,1.5,2.51µM*
CC(=O)c1cn(C)c(=O)[nH]c1=O,x,x,5.8%
COC(=O)CN1C2(C#N)CCCCC2CC2CCCCC21C#N (stereo unspecified),-7.7%,u,-0.6%
COc1ccc(-c2cc(C(F)(F)F)nc(SCC(=O)Nc3sc4c(c3C#N)CCC4)n2)cc1,u,4.2,u
COCC(C)NC(=O)c1cc(-c2cccc(OC)c2)on1 (stereo unspecified),-12.9%,-10.3,7.5%
SMILES,HPGD block,PNC inhibitor,ALDH1A1 inh
COc1cc(/C=N/n2c(C)n[nH]c2=S)ccc1OCc1ccc(F)cc1,2.82µM*,-29.7,u
COc1ccc(Cn2nnnc2C(c2ccc(N(C)C)cc2)N2CCC(C)CC2)cc1 (stereo unspecified),-15.0%,18.5,25.1µM*
COc1ccc(C2NC(=O)NC(O)(C(F)(F)F)C2C(=O)c2ccc(C)cc2)cc1 (stereo unspecified),x,-8.9,17.8µM*
CCC(=O)N1CCN(c2nc(-c3ccccc3)c3c(c2C#N)CCCC3)CC1,u,-6.9,u
COc1ccccc1N1CCN(c2ccc([N+](=O)[O-])cc2Cl)CC1,-5.2%,u,u
COc1ccc(NC(=O)c2ccc(Cc3ccc(C)cc3)o2)cc1,u,u,25.1µM*
N#Cc1cccc(Cn2nnc(-c3ccccc3)n2)c1,-15.3%,6.5,u
C(=C\c1ccccc1)/CN1CCN(Cc2nc(Cc3ccccc3)no2)CC1,x,x,12.6µM*
CCOC(=O)CSc1nc(NCc2ccco2)c2ccccc2n1,-10.2%,5.9,u
COc1ccc(CCn2c(N3CCN(C)CC3)nc3c2c(=O)[nH]c(=O)n3C)cc1,-9.6%,-2.9,-4.1%
C#CCNc1cc(C)nc2ncnn12,-6.0%,7.1,5.2%
COc1cccc(N(CC(=O)NCC2CCCO2)C(=O)CNS(=O)(=O)c2ccccc2)c1 (stereo unspecified),x,x,-0.7%
Cc1cc(C)n(CC2CC(=O)N(c3ccc(Cl)c(Cl)c3)C2=O)n1 (stereo unspecified),-2.5%,16.6,-0.1%
Cc1c(C(=O)N2CCN(S(C)(=O)=O)CC2)oc2ccccc12,-0.7%,-19.1,u
ClCc1csc(-c2ccccc2Cl)n1,x,x,-13.2%
CN(C)c1ccc(N=NS(=O)(=O)O)cc1,-16.3%,x,10µM*
CC1=C(/C=C\C(=O)O)C(C)(C)CCC1,-1.2%,x,-4.3%[13.5 µM]
O=C(Nc1ccccc1C(=O)OCC(=O)c1c[nH]c2ccccc12)c1ccco1,-27.4%,59.4,u
CCCN1C/C(=C/c2ccc3c(c2)OCO3)C(=O)/C(=C/c2ccc3c(c2)OCO3)C1,-9.6%,-20.0,u
O=C(COc1ccc2ccccc2c1)NC1CC1,31.6µM*,59.0,-7.1%
O=C1/C(=C\c2ccco2)SC(=S)N1Cc1ccccc1,-21.4%,-9.3,14.1µM*
CC(C)CC(=O)N/C(N)=N/c1nc2ccccc2o1,x,x,-7.3%
O=C(CCCc1nc(-c2ccccc2)no1)N1CCOCC1,-12.8%,-4.9,0.7%
O=C(O)Cc1sc(N/N=C\c2ccccc2)nc1-c1ccccc1,u,31.0,1.12µM*
COc1ccc(-n2c(CNC(=O)c3ccc(S(=O)(=O)N4CCCC4)cc3)n[nH]c2=S)cc1,-7.4%,u,10µM*
SMILES,HPGD block,PNC inhibitor,ALDH1A1 inh
O=C(COC(=O)/C=C/c1ccccc1[N+](=O)[O-])NC1CC1,x,x,-1.8%
O=C(CCS(=O)(=O)c1ccc(Cl)cc1)OCC(=O)N1CCCCC1,-0.8%,-7.2,-2.3%
O=C(O)CP(=O)(O)O,31.6µM*!,19.8,8.5%
O=C(Nc1ccccc1)NC1(C(=O)NCc2cccs2)CCCCC1,u,-95.7*,u
COCCn1c(SCC(=O)NC2CCCC2)nc2cccnc21,x,x,2.6%
CCOC(=O)N1CCN(C(=O)c2ccc3nc(N4CCCCC4)sc3c2)CC1,-22.9%,54.1,-3.0%
CCOc1ccc(Nc2nc3cc(S(=O)(=O)N(CC)CC)ccc3o2)cc1,3.55µM*,-22.8,3.16µM*
COC(=O)N1[C@H](C)C=C[C@]1(Cc1ccccc1)C(=O)NCc1ccc(C)o1,-20.3%,x,u
COc1ccccc1C1C2=C(N=c3s/c(=C/c4cccc(OCC(=O)O)c4)c(=O)n31)c1ccccc1CC2 (stereo unspecified),28.2µM*,170.5,u
Oc1ccc(-c2csc(NCc3ccco3)n2)cc1,-13.8%,17.4,u
O=C(/C=C/c1ccc(Cl)cc1)NC(=S)Nc1ccc(N2CCOCC2)c(Cl)c1,x,-25.6,14.1µM*
O=C(CCc1ccc(S(=O)(=O)NCCc2ccccc2)cc1)Nc1ccc2c(c1)OCCO2,-6.6%,1.0,-10.3%
CC(=O)Cc1nsc(NC(=O)c2cccs2)n1,-11.8%,-24.3,-7.2%
CC(C)(CN)SCc1ccccc1,-7.5%,x,10.9%[13.5 µM]
COc1ccc(C(=O)/C=C(\N)C(F)(F)F)c(O)c1,-14.3%,19.8,8.91µM*
COC(=O)[C@@H]1C[C@@]2(O)[C@@H](O)[C@@H](O)[C@@H](O)C[C@H]2N1CC1CC1,-1.5%,x,1.3%
